# According to the supplement of paper PMC8728848:
# The sample as a whole holds a higher share of the strongest signals than the screen did.
# B1: FBG4 (Homo sapiens), Q96EF6 (protein)
# chain: MGARLSRRRLPADPSLALDALPPELLVQVLSHVPPRSLVTRCRPVCRAWRDIVDGPTVWLLQLARDRSAEGRALYAVAQRCLPSNEDKEEFPLCALARYCLRAPFGRNLIFNSCGEQGFRGWEVEHGGNGWAIEKNLTPVPGAPSQTCFVTSFEWCSKRQLVDLVMEGVWQELLDSAQIEICVADWWGARENCGCVYQLRVRLLDVYEKEVVKFSASPDPVLQWTERGCRQVSHVFTNFGKGIRYVSFEQYGRDVSSWVGHYGALVTHSSVRVRIRLS
# B2: Tachylectin-2 (Tachypleus tridentatus), TAL2_TACTR (protein)
# chain: VGGESMLRGVYQDKFYQGTYPQNKNDNWLARATLIGKGGWSNFKFLFLSPGGELYGVLNDKIYKGTPPTHDNDNWMGRAKKIGNGGWNQFQFLFFDPNGYLYAVSKDKLYKASPPQSDTDNWIARATEIGSGGWSGFKFLFFHPNGYLYAVHGQQFYKALPPVSNQDNWLARATKIGQGGWDTFKFLFFSSVGTLFGVQGGKFYEDYPPSYAHDNWLARAKLIGNGGWDDFRFLFF
# B3: RegIIIalpha (Mus musculus), O09037 (protein)
# chain: MLPHLVLNSISWMLLSCLLFVFQVQGEDFQKEVPSPRTSCPMGYKAYRSHCYALVMTPKSWFQADLVCQKRPSGHLVSILSGGEASFVSSLVNGRVDNYQDIWIGLHDPTMGQQPNGGGWEWSNSDVLNYLNWDGDPSSTVNRGHCGSLTASSGFLKWGDYYCDGTLPFVCKFKQ
# How the values were obtained:
# Experiment in all cases: glycan array binding signal (z-score within array); higher = stronger binding
# Settings in all cases: glycan notation: IUPAC condensed, linker removed
# Fuc(a1-2)Gal(b1-4)GlcNAc = molecular target: Fuc(a1-2)Gal(b1-4)GlcNAc
# Procedure, shortened: (§1)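 Arrays were curated from the Consortium for Functional Glycomics database, 3228 in total, and kept only where the protein sequence was available. Binding is expressed as a within-array Z-score. This score was averaged across arrays of the same protein sequence at different concentrations or buffers and across linkers, and negative values can be read as non-binding.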
# [1] = molecular target: Fuc(a1-2)Gal6S(b1-4)GlcNAc
# Procedure, shortened: as §1
# [2] = molecular target: Fuc(a1-3)[Gal3S(b1-4)]Glc
# Procedure, shortened: as §1
# Gal(a1-3)Gal(b1-3)Glc = molecular target: Gal(a1-3)Gal(b1-3)Glc
# Procedure, shortened: as §1
# Gal(a1-4)GlcNAc = molecular target: Gal(a1-4)GlcNAc
# Procedure, shortened: as §1
# Gal(a1-6)Glc = molecular target: Gal(a1-6)Glc
# Procedure, shortened: as §1
# Gal(b1-3)Gal = molecular target: Gal(b1-3)Gal
# Procedure, shortened: as §1
# [3] = molecular target: Gal(b1-3)GalNAc(b1-3)Gal(b1-4)GlcNAc
# Procedure, shortened: as §1
# [4] = molecular target: Gal(b1-4)GlcNAc(b1-2)Man(a1-3)[Gal(b1-4)GlcNAc(b1-2)Man(a1-6)]Man(b1-4)GlcNAc(b1-4)GlcNAc
# Procedure, shortened: as §1
# Gal3S(b1-4)Glc6S = molecular target: Gal3S(b1-4)Glc6S
# Procedure, shortened: as §1
# Gal3S(b1-4)GlcNAc = molecular target: Gal3S(b1-4)GlcNAc
# Procedure, shortened: as §1
# Gal3S(b1-4)GlcNAc6S = molecular target: Gal3S(b1-4)GlcNAc6S
# Procedure, shortened: as §1
# Gal3S6S(b1-4)GlcNAc6S = molecular target: Gal3S6S(b1-4)GlcNAc6S
# Procedure, shortened: as §1
# Gal6S(b1-4)Glc6S = molecular target: Gal6S(b1-4)Glc6S
# Procedure, shortened: as §1
# [5] = molecular target: GalNAc(b1-3)Gal(a1-4)Gal(b1-4)GlcNAc
# Procedure, shortened: as §1
# Glc(b1-4)Glc = molecular target: Glc(b1-4)Glc
# Procedure, shortened: as §1
# [6] = molecular target: GlcNAc(b1-4)GlcNAc(b1-4)GlcNAc(b1-4)GlcNAc(b1-4)GlcNAc(b1-4)GlcNAc
# Procedure, shortened: as §1
# [7] = molecular target: Man(a1-3)[Man(a1-6)]Man(b1-4)GlcNAc(b1-4)GlcNAc
# Procedure, shortened: as §1
# Man(b1-4)GlcNAc = molecular target: Man(b1-4)GlcNAc
# Procedure, shortened: as §1
# [8] = molecular target: Neu5Ac(a2-3)Gal(b1-3)GalNAc
# Procedure, shortened: as §1
# [9] = molecular target: Neu5Ac(a2-3)Gal(b1-4)GlcNAc(b1-3)Gal(b1-4)GlcNAc
# Procedure, shortened: as §1
# [10] = molecular target: Neu5Ac(a2-3)Gal(b1-4)GlcNAc(b1-6)[Gal(b1-3)]GalNAc
# Procedure, shortened: as §1
# [11] = molecular target: Neu5Ac(a2-3)Gal(b1-4)GlcNAc6S
# Procedure, shortened: as §1
# [12] = molecular target: Neu5Ac(a2-3)Gal(b1-4)[Fuc(a1-3)]GlcNAc(b1-3)Gal
# Procedure, shortened: as §1
# [13] = molecular target: Neu5Ac(a2-8)Neu5Ac(a2-3)Gal(b1-4)Glc
# Procedure, shortened: as §1
# [14] = molecular target: Neu5Ac(a2-8)Neu5Ac(a2-3)[GalNAc(b1-4)]Gal(b1-4)Glc
# Procedure, shortened: as §1
# [15] = molecular target: Neu5Gc(a2-3)Gal(b1-3)GlcNAc
# Procedure, shortened: as §1
# [16] = molecular target: Neu5Ac(a2-6)Gal(b1-4)GlcNAc
# Procedure, shortened: as §1
# [17] = molecular target: Neu5Ac(a2-6)Gal(b1-4)GlcNAc(b1-2)Man(a1-3)[Man(a1-6)]Man(b1-4)GlcNAc(b1-4)GlcNAc
# Procedure, shortened: as §1
# [18] = molecular target: Neu5Ac(a2-6)Gal(b1-4)GlcNAc(b1-3)Gal(b1-4)GlcNAc
# Procedure, shortened: as §1
# [19] = molecular target: Neu5Gc(a2-3)Gal(b1-3)[Fuc(a1-4)]GlcNAc
# Procedure, shortened: as §1
# [20] = molecular target: Fuc(a1-2)Gal(b1-4)GlcNAc(b1-3)Gal(b1-4)GlcNAc(b1-3)Gal(b1-4)GlcNAc
# Procedure, shortened: as §1
# Fuc(a1-2)[Gal(a1-3)]Gal = molecular target: Fuc(a1-2)[Gal(a1-3)]Gal
# Procedure, shortened: as §1
# Gal(a1-3)Gal(b1-4)GlcNAc = molecular target: Gal(a1-3)Gal(b1-4)GlcNAc
# Procedure, shortened: as §1
# [21] = molecular target: Gal(a1-3)[Gal(a1-4)]Gal(b1-4)GlcNAc
# Procedure, shortened: as §1
# [22] = molecular target: Gal(b1-4)GlcNAc(b1-6)GalNAc
# Procedure, shortened: as §1
# Gal3S(b1-4)Glc = molecular target: Gal3S(b1-4)Glc
# Procedure, shortened: as §1
# Gal4S(b1-4)GlcNAc = molecular target: Gal4S(b1-4)GlcNAc
# Procedure, shortened: as §1
# Gal6S(b1-4)Glc = molecular target: Gal6S(b1-4)Glc
# Procedure, shortened: as §1
# [23] = molecular target: GlcNAc(b1-3)[GlcNAc(b1-6)]GlcNAc(b1-4)GlcNAc
# Procedure, shortened: as §1
# [24] = molecular target: Man(a1-2)Man(a1-2)Man(a1-6)[Man(a1-3)]Man
# Procedure, shortened: as §1
# [25] = molecular target: Neu5Ac(a2-3)Gal(b1-4)GlcNAc(b1-3)Gal(b1-4)GlcNAc(b1-3)Gal(b1-4)GlcNAc
# Procedure, shortened: as §1
# [26] = molecular target: Neu5Ac(a2-3)Gal(b1-4)[Fuc(a1-3)]GlcNAc
# Procedure, shortened: as §1
binder,measurement,setting,value
B1,glycan array binding signal (z-score),Fuc(a1-2)Gal(b1-4)GlcNAc,-0.263
same,glycan array binding signal (z-score),[1],-0.475
same,glycan array binding signal (z-score),[2],-0.408
same,glycan array binding signal (z-score),Gal(a1-3)Gal(b1-3)Glc,-0.259
same,glycan array binding signal (z-score),Gal(a1-4)GlcNAc,-0.495
same,glycan array binding signal (z-score),Gal(a1-6)Glc,1.59
same,glycan array binding signal (z-score),Gal(b1-3)Gal,-0.536
same,glycan array binding signal (z-score),[3],-0.307
same,glycan array binding signal (z-score),[4],0.176
same,glycan array binding signal (z-score),Gal3S(b1-4)Glc6S,2.36
same,glycan array binding signal (z-score),Gal3S(b1-4)GlcNAc,0.201
same,glycan array binding signal (z-score),Gal3S(b1-4)GlcNAc6S,2.01
same,glycan array binding signal (z-score),Gal3S6S(b1-4)GlcNAc6S,6.42
same,glycan array binding signal (z-score),Gal6S(b1-4)Glc6S,3.24
same,glycan array binding signal (z-score),[5],-0.171
same,glycan array binding signal (z-score),Glc(b1-4)Glc,0.332
same,glycan array binding signal (z-score),[6],1.31
same,glycan array binding signal (z-score),[7],0.275
same,glycan array binding signal (z-score),Man(b1-4)GlcNAc,-0.448
same,glycan array binding signal (z-score),[8],-0.559
same,glycan array binding signal (z-score),[9],-0.49
same,glycan array binding signal (z-score),[10],-0.301
same,glycan array binding signal (z-score),[11],0.103
same,glycan array binding signal (z-score),[12],-0.522
same,glycan array binding signal (z-score),[13],-0.41
same,glycan array binding signal (z-score),[14],-0.266
same,glycan array binding signal (z-score),[15],-0.432
B2,glycan array binding signal (z-score),[11],-0.232
same,glycan array binding signal (z-score),[16],-0.176
same,glycan array binding signal (z-score),[17],-0.295
same,glycan array binding signal (z-score),[18],-0.249
same,glycan array binding signal (z-score),[19],-0.316
B3,glycan array binding signal (z-score),Fuc(a1-2)Gal(b1-4)GlcNAc,-0.094
same,glycan array binding signal (z-score),[20],0.048
same,glycan array binding signal (z-score),Fuc(a1-2)[Gal(a1-3)]Gal,-0.098
same,glycan array binding signal (z-score),Gal(a1-3)Gal(b1-4)GlcNAc,-0.089
same,glycan array binding signal (z-score),[21],0.002
same,glycan array binding signal (z-score),[22],-0.096
same,glycan array binding signal (z-score),Gal3S(b1-4)Glc,-0.096
same,glycan array binding signal (z-score),Gal4S(b1-4)GlcNAc,0.116
same,glycan array binding signal (z-score),Gal6S(b1-4)Glc,-0.072
same,glycan array binding signal (z-score),[23],-0.081
same,glycan array binding signal (z-score),[24],-0.092
same,glycan array binding signal (z-score),[25],0.002
same,glycan array binding signal (z-score),[26],-0.054
